# Data from PubChem BioAssay (Tox21).
# Records with an inconclusive call do not appear. Entries that show only a call come without a potency. Active and inactive are the calls of the source. Calls follow the shape of the dose curve; as a rule, active = well fitted cell-killing curve with a large enough effect in the repeat runs; inconclusive = weak or mixed curves, or effect the other way; inactive = flat fitted curve, though single readings scatter.
# Experiment: qHTS assay to identify small molecule antagonists of the androgen receptor (AR) signaling pathway using the MDA cell line - cell viability counter screen (AID 743041; also: nearly all actives have a fitted effect of over 45% in size)
# Settings: MDA-kb2 viability, CellTiter-Fluor, 16 h, cells co-treated with R1881 androgen agonist; series mostly up to 70.3 µM
# From the text: National Center for Advancing Translational Sciences [NCATS]
# NIH Chemical Genomics Center [NCGC]
# U.S. Environmental Protection Agency [EPA]
# National Institutes of Environmental Health Sciences [NIEHS]
# National Toxicology Program [NTP]
# U.S. Food and Drug Administration [FDA]
# Androgen receptor (AR), a nuclear hormone receptor, plays a critical role in AR-dependent prostate cancer and other androgen related diseases. Endocrine disrupting chemicals (EDCs) and their interactions with steroid hormone receptors like AR may cause disruption of normal endocrine function as well as interfere with metabolic homeostasis, reproduction, developmental and behavioral functions. To identify the compounds that inhibit AR signaling, MDA-kb2 AR-luc cell line (from ATCC, deposited by Wilson et al.) was used to screen the Tox21 10K compound library. MDA-kb2 AR-luc cell line is human breast carcinoma cell line that was stably transfected with a luciferase reporter gene under control of the MMTV promoter containing response elements for both androgen receptor (AR) and glucocorticoid receptor (GR). The cytotoxicity of the Tox21 compound library against the MDA-kb2 AR-luc cell line was tested in parallel by measuring the cell viability using CellTiter-Fluor assay (Promega, Madison, WI) in the same wells.
# Tox21 Assay Protocol Summary:
# MDA-kb2 AR-luc cells were dispensed at 3,000 cells/4 uL/well of culture medium into white wall/solid-bottom 1536-well plates using a Multidrop Combi (ThermoFisher Scientific, Waltham, MA) dispenser. After the assay plates were incubated at a 37C and 0% CO2 for 5 hr, 23 nL of compounds dissolved in DMSO, positive controls or DMSO only was transferred to the assay plate by a Pintool station (Kalypsys, San Diego, CA), followed by addition of 1 uL of agonist (R1881) in culture medium using a Bioraptr Flying Reagent Dispenser (FRD) workstation (Beckman Coulter, Indianapolis, IN, USA). The plates were incubated at a 37C and 0% CO2 for 16 h. After 15.5 h incubation, 1uL of CellTiter-Fluor reagent (Promega) was added using a Bioraptr FRD to each plate for measuring cytotoxicity. The fluorescence intensity was quantified on a ViewLux plate reader (PerkinElmer, Shelton, CT) following 30 min incubation at 37C and 0% CO2.
row,Compound,Potency
1,CC(C)(C)NCC(O)c1cc(Cl)c(N)c(Cl)c1 (stereo not given),inactive
2,CC1=NNC(=O)N(/N=C/c2cccnc2)C1,inactive
3,CC(CC(C#N)(c1ccccc1)c1ccccc1)N(C)C (stereo not given),inactive
4,O=C(Nc1ccccc1)c1ccccc1I,inactive
5,O=[N+]([O-])c1cccc2cccnc12,inactive
6,COC(=O)c1ccccc1S(=O)(=O)NC(=O)Nc1nc(C)cc(C)n1,inactive
7,COC(=O)COc1ccc(Cl)cc1Cl,inactive
8,COC(=O)c1c(C(F)F)nc(C(F)(F)F)c(C2=NCCS2)c1CC(C)C,inactive
9,OCCBr,inactive
10,C(CCOCC1CO1)COCC1CO1 (stereo not given),inactive
11,COC(=O)C(c1ccccc1)C1CCCCN1 (stereo not given),inactive
12,CCOP(=S)(Oc1cnc(C(C)(C)C)nc1)OC(C)C (stereo not given),inactive
13,CCCCOC(=O)c1ccccc1N,inactive
14,C[N+](C)=CCl,inactive
15,CC1CCCCC1NC(=O)Nc1ccccc1 (stereo not given),inactive
16,COc1cc(OC)nc(NC(=O)NS(=O)(=O)c2ncccc2OCC(F)(F)F)n1,inactive
17,[As]#[In],inactive
18,Fc1ccc(C2(Cn3cncn3)OC2c2ccccc2Cl)cc1 (stereo not given),inactive
19,CCCCCCI,inactive
20,Nc1n[nH]c(N)n1,inactive

row,Compound,Potency
1,Nc1ccccc1Cl,inactive
2,CCOC(=O)NC(=S)Nc1ccccc1NC(=S)NC(=O)OCC,inactive
3,O=[N+]([O-])c1cccc2c([N+](=O)[O-])cccc12,inactive
4,O=c1oc2ccccc2c(O)c1C1CCCc2ccccc21 (stereo not given),inactive
5,Clc1cccc(N2CCNCC2)c1,inactive
6,CC(C1CC1)C(O)(Cn1cncn1)c1ccc(Cl)cc1 (stereo not given),inactive
7,N#Cc1ccncc1,inactive
8,CCCCCCBr,inactive
9,CCOC(=O)N(C)C(=O)CSP(=S)(OCC)OCC,inactive
10,COc1cc2c(cc1OC)[C@@]13CCN4CC5=CCO[C@H]6CC(=O)N2[C@H]1[C@H]6[C@H]5C[C@H]43,inactive
11,N#Cc1c(Cl)cccc1Cl,inactive
12,CCC1(c2ccccc2)C(=O)N=C(O)NC1=O (stereo not given),inactive
13,Cc1cccc(C#N)c1,inactive
14,CNC(=O)Oc1ccccc1C1OCCO1,inactive
15,O=C1CN=C(c2ccccc2)c2cc([N+](=O)[O-])ccc2N1,inactive
16,O=NN1CCN(N=O)CC1,inactive
17,OC(c1ccc(F)cc1)(c1cncnc1)c1ccccc1Cl (stereo not given),inactive
18,CCC(Cl)[N+](=O)[O-] (stereo not given),inactive
19,c1cc2c(c(N3CCNCC3)c1)OCCO2,inactive
20,O=[N+]([O-])c1ccc2c3c(cccc13)CC2,inactive
